BoNT-F LC inh = BoNT/F light chain protease inhibitors, primary screen, biochemical, flow cytometry, MLPCN library | AID 588497, 2011 | inhibition, % at 10 µM | Botulinum neurotoxin type F light chain protease (Clostridium botulinum) | hit rate 0.22% among 360,000 | Multiplex microsphere protease cleavage assay; in the data active = inhibition above about 35%, passing the limit was not always enough; inconclusive = no clear call, values can overlap the other calls
Vc quorum ag = inducers of Vibrio cholerae quorum light production without autoinducers, primary screen, BH1578 luxS cqsA deficient, single point; hit rate 0.16% among 350,000; AID 588436, 2011; V. cholerae BH1578 lux reporter, luminescence, 6 h; activation, % at 18.7 µM; in the data active = activation mostly above about 9.7%, no sharp cut-off; inconclusive = no clear call, values can overlap the other calls; inactive = mostly below about 3.7%
BoNT-A LC inh2 = BoNT/A light chain protease inhibitors, primary screen, biochemical, flow cytometry, MLPCN library; AID 588499, 2011; hit rate 0.17% among 360,000; multiplex microsphere protease substrate cleavage; inhibition, % at 10 µM
Autofluor counter = counter-screen for toxin protease inhibitors: compound fluorescence. AID 624483. fluorescence intensity (no concentration beside the values). compound autofluorescence counterscreen, microsphere flow cytometry; stronger effect = higher value. hit rate 3.1% among 360,000; in the data active = fluorescence intensity above about 16000; inconclusive = no clear call, values can overlap the other calls
MazF activator = activators of E. coli MazEF toxin-antitoxin RNase, primary screen, biochemical, fluorescence, uHTS. AID 504720, 2011. Endoribonuclease toxin MazF (Escherichia coli (strain K12)), P0AE70. hit rate 0.32% among 350,000. FAM/BHQ RNA-DNA oligo cleavage fluorescence, 5 h. activation, % at 20 µM; in the data active = activation above about 50%
Anthrax LF inh2 = Bacillus anthracis LF protease inhibitors, primary screen, biochemical, multiplex microsphere, MLPCN library; Lethal factor (Bacillus anthracis), P15917; multiplex microsphere protease cleavage assay; inhibition, % at 10 µM; hit rate 0.12% among 360,000; AID 588501, 2011
A number is an active result; i = inactive; ? = inconclusive; nt = no result shown; ! = repeats disagree. The list is not random: actives were taken first. Their share in the collection is about 3.9%. Rule as the data show it, unless noted: active = inhibition above about 30%; inconclusive = no clear call, values can overlap the other calls; inactive = below that.

SMILES	BoNT-F LC inh	Vc quorum ag	BoNT-A LC inh2	Autofluor counter	MazF activator	Anthrax LF inh2
C[C@@H]1CN([C@@H](C)CO)C(=O)CCCn2nncc2CO[C@@H]1CN(C)S(=O)(=O)c1cccc(C#N)c1	i	i	i	i	i	i
Cc1ccc(CN(c2ccc(C(=O)Nc3ccc4c(c3)OCO4)cc2)S(C)(=O)=O)cc1	i	i	i	i	i	i
CC1(C)OC(=O)N(CCc2ccccc2)C1(C)O (stereo not given)	i	i	i	25029	i	i
Cc1ccc(CNC(=O)CN(C(=O)C2(C)CC(=O)N=C3C=CC=CN32)c2ccccc2F)cc1 (stereo not given)	i	i	i	i	i	i
Cc1ccc(OCCN(C)C(=O)C2CCC(=O)N(CCCN3CCCC3=O)C2)cc1 (stereo not given)	i	i	i	i	i	i
Cc1cccc(N2CCN(C(=O)c3cc(COc4ccc(F)c(F)c4)on3)CC2)n1	i	i	i	i	i	i
COc1ccc(NC(=O)c2ccccc2SC)c(OC)c1	i	i	i	i	i	i
CCC(Cc1c(I)cc(I)c(N)c1I)C(=O)O (stereo not given)	i	i	i	i	i	i
CS(=O)(=O)N1CCC(C(=O)Nc2cccc(Br)c2)CC1	?	i	i	i	i	i
Cc1ccc(OCC(=O)Nc2ccc3c(c2)C(=O)NC3=O)c(C)c1	i	i	i	i	i	i
CC(=O)c1cccc(S(=O)(=O)NCC2CCCCC2)c1	i	i	i	i	i	i
COc1ccc(CNC(=O)CCCCCn2c(SCC#N)nc3cc4c(cc3c2=O)OCO4)cc1	i	i	?	19698	i	i
CCOC(=O)N1CCN(S(=O)(=O)c2ccc(F)c(C(=O)Nc3cc(C)cc(C)c3)c2)CC1	i	i	i	22579	i	i
COc1cc([N+](=O)[O-])ccc1N1C(=O)C2C3C=CC(C4CC34)C2C1=O (stereo not given)	i	i	i	i	i	i
CCOC(=O)c1cccnc1SCC(=O)NCc1ccccc1	i	i	i	19817	i	i
COc1ccc(N/C=C\C(=O)c2ccc(C)cc2)cc1OC	i	i	i	i	255	i
CCOC(=O)c1c(-c2cccs2)csc1NC(=O)COC(=O)c1c(C)noc1C	i	i	i	16276	i	i
CCN1C(=O)/C(=C2\C=Cc3cc(C)ccc3N2CC)OC1=S	i	i	i	i	113.7	i
CCOc1ccccc1NC(=O)c1csc(C)c1C	i	i	i	i	i	i
CN(C)c1ccc(CNn2cnnc2)cc1	i	i	i	i	i	i
Cc1ccc2nc(SCC(=O)Nc3ccccc3N3CCOCC3)c(C#N)cc2c1	i	nt	i	i	i	i
COc1ccc(-n2cc(CNC3CCC(O)CC3)c(-c3cccc(F)c3)n2)cc1 (stereo not given)	i	i	i	i	i	i
O=C1NC[C@H](CCCCN2C[C@H](Cc3ccc(O)cc3)N(CCC3CCCCC3)C(=O)C2=O)N(CCC2CCCCC2)C1=O	i	nt	i	i	nt	i
COc1ccc(CC(=O)N2CCN(c3ccccn3)CC2)cc1OC	i	i	i	i	i	i
CCOC(=O)CC1C(=O)NCCN1C(=O)c1cccc(OC)c1 (stereo not given)	i	i	i	i	i	i
SMILES	BoNT-F LC inh	Vc quorum ag	BoNT-A LC inh2	Autofluor counter	MazF activator	Anthrax LF inh2
CC(C)NC(=O)c1cccc(Cn2cc(Cl)cn2)c1	i	i	i	22543	i	i
Cc1ccc2nc(N3CCN(C(=O)c4ccc(F)cc4)CC3)c(C#N)cc2c1	i	i	i	i	i	i
CC(=O)Oc1c(/C=C(\C#N)C(N)=O)[nH]c2ccccc12	i	i	i	i	597	i
CC1Oc2ccccc2N(CC(=O)NCCc2ccccc2)C1=O (stereo not given)	i	i	i	26874	i	i
CCCCn1c(SCC(=O)Nc2nnc(CC)s2)nc2c1c(=O)n(C)c(=O)n2C	i	i	?	21466	i	i
CCOc1ccccc1-n1c(SCC(=O)NC)nnc1-c1ccco1	i	i	i	17639	i	i
CC(=O)Oc1ccc(-c2cccc(C(=O)NCCO)c2)cc1	i	i	i	i	i	i
O=C(CN1C(=O)c2cccc([N+](=O)[O-])c2C1=O)OCC(=O)N1CCCCC1	i	i	i	?	i	i
CC1CCc2c(sc(N)c2C(N)=O)C1 (stereo not given)	i	i	i	17162	i	i
CC1CCN(C(=S)c2ccc(O)cc2)CC1	i	i	i	22756	i	i
